# Experimental data as given in PubChem BioAssay (NCATS).
# Where “and” joins values, the source holds several entries; their conditions need not be identical. Equal entries are not always repeated. Records with an inconclusive call do not appear. Entries that show only a call come without a potency. Calls of active or inactive are those of the source. Unless noted, calls follow the shape of the dose curve; as a rule, active = well fitted curve in the direction sought with a large enough effect; inconclusive = small, poorly fitted or top-dose-only effect, or another doubt; inactive = no such curve, though single readings can be large; an effect the other way counts as inactive or inconclusive.
# Assays:
# [1] = biological target: Voltage-gated inwardly rectifying potassium channel KCNH2 (Homo sapiens) (UniProt Q12809); experiment: qHTS Assay for Small Molecule Inhibitors of the Human hERG Channel Activity (AID 588834);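 also: lower thallium flux fluorescence means stronger hERG block; nearly all actives have a fitted effect of over 50% in size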; also: potency is read from the fitted curve at half-maximal effect
# Summary of the method: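 Homogeneous FluxOR thallium flux assay using hERG-expressing U2OS cells (BacMam). Compound treatment about 10 minutes preceded stimulation; reduced fluorescence taken as channel block.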
# [2] = biological target: Luciferin 4-monooxygenase (Photinus pyralis) (UniProt P08659); experiment: Biochemical firefly luciferase enzyme assay for NPC (AID 624030);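 also: purified P. pyralis luciferase at 10 nM with luciferin and ATP substrate; nearly all actives have a fitted effect of over 70% in size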
# Summary of the method: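 Direct inhibition of firefly luciferase enzyme (10 nM final, 50 mM Tris Acetate) assessed by luminescence within 5 minutes. Percent activity scaled between DMSO and PTC124 positive control, with concentration-effect curves classified by fit quality and response.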
# [3] = S16 Schwann cell PMP22 intronic element firefly luciferase assay (AID 624032); also: nearly all actives have a fitted effect of over 30% in size; also: potency is read from the fitted curve at half-maximal effect
# Summary of the method: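 Luciferase reporter of PMP22 intronic-element expression in stably transfected S16 rat Schwann cells, read by ONE-Glo luminescence after 24 h compound exposure at 37 C. Activity scaled between DMSO (0%) and positive-control PTC124; concentration-effect curves quality-classified.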
# [4] = S16 Schwann cell PMP22 intronic element beta-lactamase assay (AID 624044; calls by dose curve; also: nearly all actives have a fitted effect of over 15% in size)
# Summary of the method: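 Beta-lactamase reporter under a PMP22 intronic regulatory element in stable S16 rat Schwann cells; 24 h compound exposure. 460 nm blue signal normalized between DMSO (0%) and potassium clavulanate, with 535 nm FRET tracking viability; curves classed by r2 and response.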
# [5] = biological target: Glutaminase kidney isoform, mitochondrial (Homo sapiens) (UniProt O94925); experiment: qHTS for Inhibitors of Glutaminase (GLS): LOPAC Validation (AID 624146);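 also: glutamate product detected by oxidase and peroxidase coupled Amplex red fluorescence gain; nearly all actives have a fitted effect of over 60% in size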
# Summary of the method: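 Enzyme dispensed in phosphate buffer (45 mM, pH 8.2, 0.02% Tween-20), compounds pinned in, then 1 mM L-glutamine solution and the glutamate oxidase–HRP–Amplex Red mix added; fluorescence read immediately and again after 30 min at room temperature.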
# [6] = qHTS of Trypanosoma Brucei Inhibitors: LOPAC Validation (AID 624147)
# Summary of the method: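 ADP (130 uM final) triggers the TbPYK reaction after compound addition; incubation is 45 min at room temperature. Kinase-Glo Plus is then added and luminescence imaged. Normalized data are fitted to concentration-effect curves.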
# [7] = biological target: Glucagon-like peptide 1 receptor (Homo sapiens) (UniProt P43220); experiment: qHTS of GLP-1 Receptor Agonists: LOPAC Validation (AID 624148);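 also: luminescence from a luciferase reporter switched on by cAMP; higher luminescence signal means agonism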
# Summary of the method: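 Agonism scored as increased luciferase luminescence driven by cAMP in HEK293 clones carrying GLP-1R. Cells settled 12 hours, received compound for 4-6 hr at 37 deg C, 5% CO2, and were read after 12 min detection reagent at RT.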
# [8] = qHTS of Nrf2 Activators: LOPAC Validation (AID 624149)
# Summary of the method: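 AREc32_Fluc cells, 1000/well, OPTI-MEM + 5% FBS, o/n 37 deg C 5% CO2; compound pin-transfer, 24 hr 37 deg C; Steady-Glo 30 min RT, luminescence read.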
# [9] = HTS Assay for Allosteric Antagonists of the Human D2 Dopamine Receptor: Hit Validation in HTRF (AID 624455)
# Summary of the method: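 HTRF read-out; cells stably expressing D1 receptor; hits scored for inhibition of D1-mediated response. Primary screen: calcium flux, force-coupled inducible Hek293 Trex D2 line, antagonism vs EC80 dopamine.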
# [10] = S16 Schwann cell viability assay (CellTiter-Glo assay) (AID 624031);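 also: native untransfected S16 rat Schwann cells; cellular ATP luminescence as a viability measure; nearly all actives have a fitted effect of over 70% in size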
# Summary of the method: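 Rat S16 Schwann cells without reporter constructs received compound or DMSO for 24 h at 37 °C under 5% CO2. Cellular ATP was then quantified by CellTiter-Glo luminescence, with vehicle wells defined as 0% activity and cell-free wells as reference.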
# [11] = Cytotoxicity counterscreen for NFkB agonists and antagonists (AID 624476)
# [12] = qHTS Assay for Identification of Small Molecule Agonists for NFkB Signaling Pathway. (AID 624478);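 also: compounds tested together with TNF alpha at its EC50 of 10 pM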
# Summary of the method: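 Read-out: 460/530 nm emission at 405 nm excitation after 2 h LiveBLAzer loading; ME-180 NFkB-bla reporter cells exposed 5 h at 37 C to compounds with 10 pM TNF alpha final.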
# [13] = qHTS Assay for Identification of Small Molecule Antagonists for NFkB Signaling Pathway. (AID 624479; calls by dose curve;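 also: pathway stimulated with TNF alpha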; also: potency is read from the fitted curve at half-maximal effect)
# [14] = Cell Proliferation Assay against the HBL1 Cell Line (AID 651646); conditions: HBL1 DLBCL cells; at 46.1 µM (top of the series) unless noted;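 also: cells exposed to compound for 48 h before reading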
# Summary of the method: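 CellTiter-Glo luminescence after 48 h compound exposure at 37C gives percent activity, with DMSO as 100% and 9.2 uM bortezomib final as 0%. Cells: 500 log-phase HBL1 per well, RPMI plus 5% FBS.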
# [15] = Cell Proliferation Assay against the TMD8 Cell Line (Caspase readout at 16 hrs) (AID 651712)
# Summary of the method: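 Caspase-Glo luminescence measured apoptosis after a 16 h, 37 C compound exposure of TMD8 cells (500 cells/well, 5% FBS RPMI). DMSO set 0% and bortezomib at 9.2 uM final set 100% activity.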
# [16] = Cell Proliferation Assay against the TMD8 Cell Line (AID 651645); conditions: TMD8 DLBCL cell line proliferation/viability; at 46.1 µM (top of the series) unless noted;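 also: cells exposed to compound for 48 h before reading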
# Summary of the method: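 Cell viability of the ABC DLBCL line TMD8 is measured by CellTiter-Glo luminescence following a 48-hour incubation with compound. Percent activity uses DMSO as 100% and 9.2 uM bortezomib (final) as 0%.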
# [17] = Cell Proliferation Assay against the TMD8 Cell Line (Caspase readout at 8 hrs) (AID 651713)
# Summary of the method: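 Apoptosis readout: caspase 3/7 luminescence (Caspase-Glo), 15 min RT. Cells: TMD8, 500/well, RPMI + 5% FBS, no phenol red. Exposure 8 h, 37C. % activity vs DMSO = 0, bortezomib 9.2 uM final = 100.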
# [18] = qHTS assay for small molecule agonists of the antioxidant response element (ARE) signaling pathway (AID 651741; active = well fitted activation curve with a large enough effect in the signal ratio; the % refers to the signal ratio; also: potency is read from the fitted curve at half-maximal effect)
# Summary of the method: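 Agonist activity is measured as ARE-driven beta-lactamase expression in a stable HepG2 reporter line, using 16 h compound treatment at 37 C and a FRET substrate fluorescence readout after 2 h.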
# [19] = qHTS assay for small molecule activators of the p53 signaling pathway (AID 651743; active = well fitted activation curve with a large enough effect in the signal ratio, not every such curve was filed as active; the % refers to the signal ratio); conditions: HCT-116 p53RE-bla, beta-lactamase FRET ratio, 16 h; activation: stronger effect = higher value
# Summary of the method: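 A beta-lactamase reporter under p53 response element control, stably carried by HCT-116 cells, reported pathway activation. Test compounds were applied for 16 hours at 37 C, and fluorescence was measured 2 hours after adding the B/G FRET substrate.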
# [20] = biological target: Thyroid hormone receptor beta (Homo sapiens) (UniProt P10828); experiment: qHTS assay for small molecule antagonists of thyroid hormone receptor beta signaling (AID 588547; active = well fitted inhibition curve with a large enough effect in the signal ratio, with a control signal flat, not every such curve was filed as active; the % refers to the signal ratio;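 also: cells stimulated with 0.4 nM T3 agonist during compound exposure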); conditions: TR-UAS-bla HEK293, beta-lactamase ratio, antagonist mode, 18 h
# Summary of the method: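 Inhibition of T3-driven (0.4nM final) beta-lactamase reporter activity was measured over 0.59 nM to 92 uM compound after 18 h at 37 C. The cells were GripTite HEK293 TR-UAS-bla in charcoal/dextran-stripped serum, with CCF4 ratio read-out and IC50 from Hill fits.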
# Chain of Glucagon-like peptide 1 receptor (Homo sapiens) (P43220 whole entry, looked up): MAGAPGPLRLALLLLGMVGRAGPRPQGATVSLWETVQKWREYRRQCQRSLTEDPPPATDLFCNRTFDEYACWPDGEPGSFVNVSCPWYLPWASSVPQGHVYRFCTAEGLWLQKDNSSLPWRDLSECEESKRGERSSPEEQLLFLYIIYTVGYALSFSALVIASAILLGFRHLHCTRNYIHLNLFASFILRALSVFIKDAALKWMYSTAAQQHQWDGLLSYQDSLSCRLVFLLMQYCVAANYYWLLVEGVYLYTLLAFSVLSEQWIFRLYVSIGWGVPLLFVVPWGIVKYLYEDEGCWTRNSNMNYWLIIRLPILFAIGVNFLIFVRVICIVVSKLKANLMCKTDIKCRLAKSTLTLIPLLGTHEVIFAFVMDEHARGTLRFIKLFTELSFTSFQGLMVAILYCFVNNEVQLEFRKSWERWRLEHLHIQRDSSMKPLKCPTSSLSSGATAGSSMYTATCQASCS
# Chain of Luciferin 4-monooxygenase (Photinus pyralis) (P08659 whole entry, looked up): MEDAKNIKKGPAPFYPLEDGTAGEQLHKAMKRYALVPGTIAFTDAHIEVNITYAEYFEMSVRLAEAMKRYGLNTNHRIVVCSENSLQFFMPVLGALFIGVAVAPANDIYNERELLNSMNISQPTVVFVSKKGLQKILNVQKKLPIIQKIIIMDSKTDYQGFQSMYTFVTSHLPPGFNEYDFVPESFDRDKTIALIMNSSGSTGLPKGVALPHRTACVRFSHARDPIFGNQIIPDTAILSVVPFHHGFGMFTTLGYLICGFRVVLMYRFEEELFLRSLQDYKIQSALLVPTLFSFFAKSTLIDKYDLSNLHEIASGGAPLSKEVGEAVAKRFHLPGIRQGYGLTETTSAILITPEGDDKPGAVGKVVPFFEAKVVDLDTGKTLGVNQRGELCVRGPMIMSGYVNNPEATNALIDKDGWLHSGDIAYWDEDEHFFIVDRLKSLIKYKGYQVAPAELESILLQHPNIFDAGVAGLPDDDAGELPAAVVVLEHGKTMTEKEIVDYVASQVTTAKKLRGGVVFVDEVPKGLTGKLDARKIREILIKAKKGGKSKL
# Chain of Voltage-gated inwardly rectifying potassium channel KCNH2 (Homo sapiens) (Q12809 whole entry, looked up): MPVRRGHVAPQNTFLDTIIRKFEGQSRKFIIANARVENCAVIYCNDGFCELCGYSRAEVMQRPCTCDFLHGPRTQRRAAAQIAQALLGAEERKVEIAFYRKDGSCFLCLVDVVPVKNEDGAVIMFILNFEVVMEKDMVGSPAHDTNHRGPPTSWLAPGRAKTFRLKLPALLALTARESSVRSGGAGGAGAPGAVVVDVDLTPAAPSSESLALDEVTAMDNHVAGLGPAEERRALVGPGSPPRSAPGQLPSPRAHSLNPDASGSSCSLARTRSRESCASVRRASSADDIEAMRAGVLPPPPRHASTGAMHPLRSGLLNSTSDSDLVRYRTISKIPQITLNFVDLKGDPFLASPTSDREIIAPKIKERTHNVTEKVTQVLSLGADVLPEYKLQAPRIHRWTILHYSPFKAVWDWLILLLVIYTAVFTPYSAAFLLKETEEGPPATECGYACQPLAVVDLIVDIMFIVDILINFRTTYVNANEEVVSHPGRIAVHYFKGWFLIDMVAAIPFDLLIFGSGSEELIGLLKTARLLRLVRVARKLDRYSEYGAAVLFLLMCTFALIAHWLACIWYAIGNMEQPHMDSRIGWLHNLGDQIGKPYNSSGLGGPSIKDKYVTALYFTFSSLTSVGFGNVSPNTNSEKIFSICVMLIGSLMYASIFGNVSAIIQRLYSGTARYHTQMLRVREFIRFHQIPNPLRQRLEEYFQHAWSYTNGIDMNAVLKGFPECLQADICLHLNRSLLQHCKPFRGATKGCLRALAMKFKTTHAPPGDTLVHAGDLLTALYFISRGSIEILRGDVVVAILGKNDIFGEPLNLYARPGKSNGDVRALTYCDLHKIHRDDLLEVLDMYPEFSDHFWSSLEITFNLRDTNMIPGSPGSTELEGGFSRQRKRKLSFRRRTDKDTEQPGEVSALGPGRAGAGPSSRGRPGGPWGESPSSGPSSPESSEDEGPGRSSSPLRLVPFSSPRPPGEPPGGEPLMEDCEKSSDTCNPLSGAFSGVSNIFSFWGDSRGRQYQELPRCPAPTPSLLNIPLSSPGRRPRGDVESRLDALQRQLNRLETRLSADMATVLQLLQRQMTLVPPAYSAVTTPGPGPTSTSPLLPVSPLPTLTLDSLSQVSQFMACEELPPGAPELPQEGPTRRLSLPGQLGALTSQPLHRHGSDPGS
# Chain of Glutaminase kidney isoform, mitochondrial (Homo sapiens) (O94925 whole entry, looked up, canonical isoform): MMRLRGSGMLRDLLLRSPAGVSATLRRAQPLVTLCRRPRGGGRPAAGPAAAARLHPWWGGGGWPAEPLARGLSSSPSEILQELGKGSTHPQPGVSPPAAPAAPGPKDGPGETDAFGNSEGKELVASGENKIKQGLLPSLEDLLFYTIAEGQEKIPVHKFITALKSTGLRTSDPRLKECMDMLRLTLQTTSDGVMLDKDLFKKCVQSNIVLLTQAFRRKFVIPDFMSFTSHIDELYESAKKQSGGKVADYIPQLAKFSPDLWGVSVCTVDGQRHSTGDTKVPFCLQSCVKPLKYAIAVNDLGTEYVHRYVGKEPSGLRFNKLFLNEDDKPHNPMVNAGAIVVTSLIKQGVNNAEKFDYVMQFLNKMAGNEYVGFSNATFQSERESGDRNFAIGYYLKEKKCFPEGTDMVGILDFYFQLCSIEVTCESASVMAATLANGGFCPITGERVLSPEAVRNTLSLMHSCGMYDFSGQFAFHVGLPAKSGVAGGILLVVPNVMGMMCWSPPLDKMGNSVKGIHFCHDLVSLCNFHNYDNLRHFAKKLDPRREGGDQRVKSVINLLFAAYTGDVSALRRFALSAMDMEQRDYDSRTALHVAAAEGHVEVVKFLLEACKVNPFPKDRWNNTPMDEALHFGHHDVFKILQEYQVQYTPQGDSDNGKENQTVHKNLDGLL
# Chain of Thyroid hormone receptor beta (Homo sapiens) (P10828 whole entry, looked up): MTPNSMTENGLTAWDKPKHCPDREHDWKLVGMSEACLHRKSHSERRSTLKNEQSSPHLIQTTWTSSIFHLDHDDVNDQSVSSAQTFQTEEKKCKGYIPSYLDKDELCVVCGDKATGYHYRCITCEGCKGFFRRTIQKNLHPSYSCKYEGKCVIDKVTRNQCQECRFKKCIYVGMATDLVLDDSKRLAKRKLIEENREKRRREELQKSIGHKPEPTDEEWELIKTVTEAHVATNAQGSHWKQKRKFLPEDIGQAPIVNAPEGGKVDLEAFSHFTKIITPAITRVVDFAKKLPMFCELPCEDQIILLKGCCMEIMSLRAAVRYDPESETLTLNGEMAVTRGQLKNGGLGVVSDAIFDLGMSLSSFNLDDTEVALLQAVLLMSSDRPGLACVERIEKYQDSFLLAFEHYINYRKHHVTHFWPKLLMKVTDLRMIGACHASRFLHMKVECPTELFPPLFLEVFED
structure (smiles),measurement,setting,value
CCOC(=O)C1=C[C@]2(CC)CCCN3CCc4c(n1c1ccccc41)[C@@H]32,Potency,[1],141 nM (active) and 31.6 nM (active)
same,Potency,[2],inactive
same,Potency,[3],inactive
same,outcome,[4],inactive
same,outcome,[5],inactive
same,outcome,[6],inactive
same,outcome,[7],inactive
same,outcome,[8],inactive
same,Potency,[9],inactive
NCCc1ccc(O)c(O)c1,Potency,[1],inactive
same,Potency,[2],inactive
same,Potency,[10],inactive
same,Potency,[3],8.09 µM (active)
same,outcome,[4],inactive
same,outcome,[5],inactive
same,outcome,[6],inactive
same,outcome,[8],inactive
O=C1CCc2cc(OCCCCc3nnnn3C3CCCCC3)ccc2N1,Potency,[1],inactive
same,Potency,[2],inactive
same,Potency,[10],inactive
same,outcome,[5],inactive
same,outcome,[6],inactive
same,outcome,[7],inactive
same,outcome,[8],inactive
same,Potency,[9],inactive
Cc1cn[nH]c1,Potency,[1],inactive
same,Potency,[2],inactive
same,Potency,[10],inactive
same,Potency,[3],inactive
same,outcome,[5],inactive
same,outcome,[6],inactive
same,outcome,[7],inactive
same,outcome,[8],inactive
same,Potency,[9],inactive
CC(c1cc2ccccc2s1)N(O)C(N)=O (centres undefined),Potency,[1],inactive
same,Potency,[2],inactive
same,Potency,[10],inactive
same,Potency,[3],inactive
same,outcome,[4],inactive
same,Potency,[11],inactive
same,outcome,[12],inactive
same,Potency,[13],inactive
same,"viability, percent of control",[14],96.2% [at 92.2 µM]
same,Potency,[15],inactive
Cc1[nH]c(=O)c(C#N)cc1-c1ccc2nccn2c1,Potency,[1],inactive
same,Potency,[2],inactive
same,Potency,[10],inactive
same,outcome,[6],inactive
same,outcome,[7],inactive
same,outcome,[8],inactive
same,Potency,[9],inactive
same,Potency,[11],inactive
same,outcome,[12],inactive
same,Potency,[13],inactive
same,viability (% of control),[16],104%
same,"viability, percent of control",[14],78.9%
same,Potency,[15],inactive
same,Potency,[17],inactive
CC(=O)Oc1ccccc1C(=O)O,Potency,[1],inactive
same,Potency,[2],inactive
same,Potency,[10],inactive
same,Potency,[3],inactive
same,outcome,[4],inactive
same,outcome,[5],inactive
same,outcome,[6],inactive
same,outcome,[7],inactive
same,outcome,[8],inactive
same,Potency,[9],inactive
same,Potency,[18],inactive
same,activation,[19],-2.89% (inactive) and -7.19% (inactive) and 1.5% (inactive)
N[C@@H]1CONC1=O,Potency,[1],inactive
same,Potency,[2],inactive
same,Potency,[10],inactive
same,Potency,[3],inactive
same,outcome,[4],inactive
same,outcome,[5],inactive
same,outcome,[6],inactive
same,outcome,[7],inactive
same,outcome,[8],inactive
same,Potency,[9],inactive
OC(CN1CCC(Cc2ccc(F)cc2)CC1)c1ccc(Cl)cc1 (centres undefined),Potency,[1],17.8 nM (active)
same,Potency,[2],inactive
same,Potency,[3],inactive
same,outcome,[5],inactive
same,outcome,[6],inactive
same,outcome,[7],inactive
same,outcome,[8],inactive
same,Potency,[9],inactive
same,Potency,[11],inactive
same,outcome,[12],inactive
same,Potency,[13],inactive
same,viability (% of control),[16],74%
same,"viability, percent of control",[14],66.4%
same,Potency,[15],inactive
same,Potency,[17],inactive
CCCC(CCC)C(=O)O,activity change % (negative = inhibition),[20],-9.25% (inactive) and 16% (inactive)
same,Potency,[1],inactive
same,Potency,[2],inactive
same,Potency,[10],inactive
same,Potency,[3],inactive
same,outcome,[5],inactive
same,outcome,[6],inactive
same,outcome,[7],inactive
same,Potency,[9],inactive
same,Potency,[18],inactive
C[C@]12CCC(=O)C=C1CC[C@@H]1[C@@H]2[C@@H](O)C[C@@]2(C)[C@H]1CC[C@]2(O)C(=O)CO,activity change % (negative = inhibition),[20],20.5% (inactive)
same,outcome,[5],inactive
same,outcome,[6],inactive
same,outcome,[7],inactive
same,outcome,[8],inactive
same,Potency,[9],inactive
same,Potency,[11],inactive
same,outcome,[12],inactive
same,Potency,[13],inactive
same,viability (% of control),[16],65.6%
same,"viability, percent of control",[14],39.1%
same,Potency,[15],inactive
same,Potency,[17],inactive
N=c1nc(N2CCCCC2)cc(N)n1O,Potency,[1],inactive
same,Potency,[2],inactive
same,Potency,[10],inactive
same,Potency,[3],inactive
same,outcome,[4],inactive
same,outcome,[5],inactive
same,outcome,[6],inactive
same,outcome,[7],inactive
same,outcome,[8],inactive
same,Potency,[9],inactive
N#Cc1ccc(C(c2ccc(C#N)cc2)n2cncn2)cc1,Potency,[1],inactive
same,Potency,[2],inactive
same,Potency,[10],inactive
same,Potency,[3],inactive
same,outcome,[4],inactive
same,Potency,[11],inactive
same,outcome,[12],inactive
same,Potency,[13],inactive
same,"viability, percent of control",[14],110%
same,Potency,[17],inactive
C1COC(NC(C2CC2)C2CC2)=N1,Potency,[1],inactive
same,Potency,[2],inactive
same,outcome,[5],inactive
same,outcome,[6],inactive
same,outcome,[7],inactive
same,outcome,[8],inactive
same,Potency,[9],inactive
NC(N)=NC(=O)c1nc(Cl)c(N)nc1N,activity change % (negative = inhibition),[20],4.66% (inactive)
same,Potency,[1],inactive
same,Potency,[2],inactive
same,Potency,[10],inactive
same,Potency,[3],inactive
same,outcome,[5],inactive
same,outcome,[6],inactive
same,outcome,[7],inactive
same,outcome,[8],inactive
same,Potency,[9],inactive
same,activation,[19],-2.4% (inactive)
CCc1ccc(CCOc2ccc(CC3SC(=O)NC3=O)cc2)nc1 (centres undefined),Potency,[1],inactive
same,Potency,[10],inactive
same,Potency,[3],inactive
same,outcome,[4],inactive
same,Potency,[11],inactive
same,outcome,[12],inactive
same,Potency,[13],16.8 µM (active)
same,"viability, percent of control",[14],77.7%
same,Potency,[17],inactive
O=C(O)COCCN1CCN(C(c2ccccc2)c2ccc(Cl)cc2)CC1 (centres undefined),outcome,[5],inactive
same,outcome,[6],inactive
same,outcome,[7],inactive
same,outcome,[8],inactive
Cc1cccc(-c2[nH]c(C(C)(C)C)nc2-c2ccc3nccnc3c2)n1,outcome,[5],inactive
same,outcome,[6],inactive
same,outcome,[7],inactive
same,outcome,[8],inactive
same,Potency,[9],inactive
same,Potency,[11],inactive
same,outcome,[12],inactive
same,Potency,[13],inactive
same,viability (% of control),[16],34%
same,"viability, percent of control",[14],100%
Cc1c(C)c2c(c(C)c1O)CCC(C)(COc1ccc(CC3SC(=O)NC3=O)cc1)O2 (centres undefined),Potency,[1],inactive
same,Potency,[10],inactive
same,Potency,[3],10.2 µM (active)
same,outcome,[4],inactive
same,outcome,[12],inactive
same,"viability, percent of control",[14],81.5%
same,Potency,[17],inactive
same,Potency,[18],21.7 µM (active)
CCC(C)N(C)C(=O)c1cc2ccccc2c(-c2ccccc2Cl)n1 (centres undefined),Potency,[1],inactive
same,outcome,[5],inactive
same,outcome,[6],inactive
same,outcome,[7],inactive
same,outcome,[8],inactive
same,Potency,[9],inactive
same,Potency,[11],inactive
same,outcome,[12],inactive
same,Potency,[13],inactive
same,viability (% of control),[16],65.6%
same,"viability, percent of control",[14],90%
same,Potency,[17],inactive
